Assay outcomes (PubChem BioAssay)
Only some compounds are listed: those with a hit (about 2.4% of all), similar ones and a draw of the others.
Platelet DG rel = platelet dense granule release activity; human platelet-rich plasma, SFLLRN dense granule ATP release, luminescence; inhibition, %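 (compounds screened at 7.5 µM in platelet-rich plasma)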; hit rate 0.22% among 300,000;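 active means mean replicate score, as percent of positive control, at or above 50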
SENP7 block = inhibitors of human SENP7 protease. Q9BQF6. recombinant SENP7, Z-RLRGG-aminoluciferin luminescence, 40 min. inhibition, % at 5 µM. hit rate 1.5% among 330,000;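 active means inhibition above about 50% at the single test dose, limit read from the data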;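 further: plate controls were DMSO with enzyme for no effect and no enzyme buffer wells for full effect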
Target sequence (Q9BQF6 706-1050 limits assumed): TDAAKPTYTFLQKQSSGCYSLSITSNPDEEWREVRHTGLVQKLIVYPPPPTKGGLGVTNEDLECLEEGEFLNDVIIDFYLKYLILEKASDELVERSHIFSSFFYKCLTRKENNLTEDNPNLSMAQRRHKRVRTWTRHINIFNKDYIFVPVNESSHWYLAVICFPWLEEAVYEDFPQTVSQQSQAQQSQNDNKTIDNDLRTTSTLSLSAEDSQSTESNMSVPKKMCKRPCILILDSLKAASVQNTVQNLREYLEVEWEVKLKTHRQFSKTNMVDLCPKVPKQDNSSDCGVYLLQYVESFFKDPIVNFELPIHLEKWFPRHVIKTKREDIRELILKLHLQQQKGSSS
SENP6 block = inhibitors of human SENP6 protease; Q9GZR1; Recombinant SENP6 catalytic domain, aminoluciferin luminescence; inhibition, % at 10 µM; hit rate 1.8% among 330,000; AID 2599;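 active means inhibition above about 50% at the single tested dose, limit read from the data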;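 further: plate controls were DMSO wells with enzyme for no effect and DMSO wells lacking enzyme for full effect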
SENP8 block-1 = blocks the human protease SENP8; AID 2540; hit rate 1.2% among 330,000; inhibition, % at 10 µM; purified SENP8, Z-RLRGG-aminoluciferin cleavage, luminescence; Q96LD8; in the data active means inhibition above about 50%
SENP8 block-2 = inhibitors of human SENP8 protease; Q96LD8; inhibition, % at 20 µM; recombinant SENP8, Nedd8 substrate fluorescence; hit rate 0.64% among 360,000; in the data active means inhibition mostly above about 40%, no sharp cut-off; inactive means mostly below about 27%
SENP8 conf = human SENP8 inhibition, confirmed; Recombinant SENP8, Z-RLRGG-aminoluciferin luminescence, 60 min; hit rate 40% among 6,200; AID 488912; shares compounds with SENP7 block; inhibition, % at 12.5 µM;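 active means mean inhibition across replicates above about 50%, limit read from the data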
SENP6 confirm = confirmation of human SENP6 protease inhibitors | hit rate 58% among 6,200 | shares compounds with SENP7 block | recombinant SENP6, Z-RLRGG-aminoluciferin luminescence | inhibition, % at 12.5 µM
SENP7 confirm = confirmation of human SENP7 protease inhibitors; inhibition, % at 12.5 µM; shares compounds with SENP7 block; hit rate 69% among 6,200; AID 488917; recombinant SENP7, Z-RLRGG-aminoluciferin luminescence, 40 min
Casp3 SENP sel = selectivity test for SENP inhibitors: human caspase-3 inhibition; inhibition, % at 12.5 µM; AID 488918; purified caspase-3, Z-DEVD-aminoluciferin luminescence, 60 min; shares compounds with SENP7 block; hit rate 60% among 6,200;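 active means mean inhibition above about 50%, limit read from the data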;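 further: plate controls were enzyme with DMSO for no effect and wells without caspase-3 for full effect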
Target sequence (P42574 28-227 limits assumed): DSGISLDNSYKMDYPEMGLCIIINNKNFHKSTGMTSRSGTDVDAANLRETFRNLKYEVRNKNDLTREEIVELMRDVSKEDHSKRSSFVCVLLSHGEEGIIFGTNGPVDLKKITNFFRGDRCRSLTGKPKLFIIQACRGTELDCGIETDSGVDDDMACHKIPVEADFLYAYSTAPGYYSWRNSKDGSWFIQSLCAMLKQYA
Luc interf = counter-screen for SENP inhibitors: luminescence interference. shares compounds with SENP7 block. Pre-incubated SENP8/Z-RLRGG-aminoluciferin, luciferase luminescence interference. inhibition, % at 12.5 µM. hit rate 39% among 6,200. AID 488919;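 active means mean inhibition above about 50% when retested at one dose, limit read from the data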;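 further: plate controls were DMSO wells with completed reaction for no effect and substrate without enzyme for full effect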
Numbers without * were called inactive; ? = inconclusive; · = not tested or not shown.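 How the source made its calls, unless noted: active means mean inhibition above about 50% in the one-dose retest (limit read from the data); inactive means the rest.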

SMILES | Platelet DG rel | SENP7 block | SENP6 block | SENP8 block-1 | SENP8 block-2 | SENP8 conf | SENP6 confirm | SENP7 confirm | Casp3 SENP sel | Luc interf
CC(C)(C)N1C(=O)c2ccc(C(=O)Nc3ccc(O)cc3)cc2C1=O | -4 | 1 | -1 | 2 | 11 | · | · | · | · | ·
COc1ccc(N=Nc2ccc3ccccc3c2)c(O)c1 | 9 | 98* | 98* | 19 | 27 | 43 | 40 | 26 | 41 | -1
CC1=NN(C(N)=S)C(=O)C1N=Nc1c(C)n(C)n(-c2ccccc2)c1=O (configuration not stated) | 19 | 11 | 19 | 18 | 24 | · | · | · | · | ·
O=C(CSc1nc(-c2ccccc2)ns1)N1CCOCC1 | -3 | -1 | -20 | -5 | 10 | · | · | · | · | ·
Cc1cc(C(=O)N/N=C2\CC(=O)c3ccccc32)c(C)n1-c1ccccc1 | 7 | 10 | 29 | 54* | 37 | 3 | 18 | 20 | 16 | 1
COC(=O)[C@]12C(=O)NC[C@H](CN1c1ccc(Cl)c(C)c1)N2C | · | 100* | -9 | 6 | 21 | -30 | -18 | -11 | -12 | -9
Clc1ccc(OCc2noc(-c3ccsc3)n2)c(Cl)c1 | -4 | 33 | 24 | 14 | 3 | · | · | · | · | ·
Cc1cc(C)c(C)c(S(=O)(=O)NCCN2CCOCC2)c1C | 3 | -4 | -10 | -4 | 2 | · | · | · | · | ·
Cn1c(N)c(C(=O)COC(=O)c2cc(S(=O)(=O)N3CCOCC3)ccc2F)c(=O)n(C)c1=O | · | 5 | -15 | 7 | -3 | · | · | · | · | ·
Cc1cc(C)c2c(c1)CC(C)(C)CC2=O | · | · | · | · | -3 | · | · | · | · | ·
COc1cccc2cc(-c3nc4ccccc4[nH]3)c(=O)oc12 | -7 | 59* | 50 | 35 | -290 | 16 | 15 | 20 | 36 | 19
Cc1cccc(/C(N)=N/OC(=O)CCC2CCCCC2)c1 | -7 | 32 | 83* | -4 | 11 | 67* | 90* | 98* | 86* | 83*
COc1cc(NC(C)=O)ccc1NC(=O)c1cc2ccccc2o1 | -13 | 6 | -13 | 5 | -17 | · | · | · | · | ·
CCCN(CCC)Cc1cc(=O)oc2cc(C)c(Cl)cc12 | · | · | · | · | 3 | · | · | · | · | ·
CN(C)c1ccc(-c2nc3cc(N)ccc3o2)cc1 | 30 | 95* | 93* | 91* | -449 | 85* | 94* | 100* | 91* | 79*
O=C(O)c1ccccc1N/N=C/c1cc(Br)cc(Br)c1O | 4 | 9 | 102* | 92* | 5 | 94* | 98* | 97* | 70* | 40
CC(=O)c1cccc(NC(=S)Nc2cccc3ccccc23)c1 | 16 | 19 | 84* | 62* | -396 | 1 | 7 | 5 | 10 | 13
CC1CCC/C(=N/Nc2ccc([N+](=O)[O-])cc2[N+](=O)[O-])C1 (configuration not stated) | -1 | -7 | -10 | -17 | 37 | · | · | · | · | ·
COC(=O)c1c(-c2cccnc2)csc1NC(=O)c1ccc2c(c1)OCO2 | ? | 95* | 72* | 73* | -465 | 12 | 21 | 21 | 36 | 0
Cc1oc2ccc(OCc3ccccc3Cl)cc2c1C(=O)O | 8 | 0 | 62* | 37 | 20 | 35 | 40 | 51* | 55* | 22
Clc1ccccc1-c1nnc(-c2cccs2)o1 | 3 | 80* | 81* | 72* | -140 | 75* | 74* | 92* | 79* | 55*
CC(=O)Nc1ccc2nc(NC(=O)c3cccs3)sc2c1 | 86* | 92* | 93* | 83* | -409 | 56* | 87* | 93* | 90* | 48
Cc1ccc(CN2CCN(CC(=O)N/N=C/c3ccccc3F)CC2)cc1 | 3 | 5 | 55* | 30 | 16 | 11 | 23 | 50 | 7 | 2
O=c1c(Cl)c(N2CCCCC2)cnn1-c1nc2ccccc2[nH]1 | 27 | 97* | 97* | 89* | -11 | 96* | 96* | 102* | 98* | 6
Cc1ccnc(NC(=O)Nc2ccc3c(c2)OCO3)c1 | 7 | 70* | 36 | -9 | 7 | 9 | 10 | 12 | 14 | -4
SMILES | Platelet DG rel | SENP7 block | SENP6 block | SENP8 block-1 | SENP8 block-2 | SENP8 conf | SENP6 confirm | SENP7 confirm | Casp3 SENP sel | Luc interf
C=CCNC(=O)c1ccccc1NC(=O)COc1ccccc1 | 1 | 0 | -7 | -9 | 2 | · | · | · | · | ·
Cc1cc(C)cc(N=Cc2c(O)c3ccccc3oc2=O)c1 | 5 | -7 | 27 | 5 | -422 | · | · | · | · | ·
CCOc1ccc(S(=O)(=O)Nc2cccc(C(=O)N(C)Cc3cccc(OC)c3OC)c2)cc1 | -5 | 8 | -19 | -7 | 10 | · | · | · | · | ·
CCOc1ccc2nc(NC(=S)N(C)C)sc2c1 | 9 | 57* | 77* | 49 | 14 | 71* | 69* | 92* | 58* | 82*
CCc1ccc(OCc2ccc(C(=O)O)o2)cc1 | -8 | 86* | 90* | 90* | 4 | 95* | 95* | 100* | 52* | 94*
O=C1NC[C@H](Cc2ccccc2)N(C[C@@H]2CCCN2C[C@H](Cc2ccccc2)N2C[C@H](Cc3ccc(O)cc3)N(CCc3ccccc3)C(=O)C2=O)C1=O | · | · | · | · | 18 | · | · | · | · | ·
O=C(Nc1cccc2nsnc12)c1ccc(F)cc1 | 5 | 30 | 9 | -8 | -410 | · | · | · | · | ·
Cn1cc(-c2ccno2)c(C(=O)O)n1 | 2 | 3 | -12 | -7 | 12 | · | · | · | · | ·
Cc1ccc2nc(-c3ccccc3)cn2c1 | 73* | 99* | 99* | 95* | -404 | 99* | 100* | 103* | 99* | 98*
CCC(=O)N(c1ccc(F)cc1)C1C=CS(=O)(=O)C1 (configuration not stated) | 2 | 95* | 6 | -22 | 8 | 4 | 4 | 0 | 0 | -1
Oc1[nH]c2ccccc2c1N=Nc1ccccc1F | 1 | 75* | 41 | 3 | 24 | 16 | 11 | 35 | 20 | 11
CCOc1ccccc1N=NC1C(=O)N(C(N)=S)N=C1C (configuration not stated) | 3 | 8 | 15 | 11 | 33 | · | · | · | · | ·
Cc1ccc2c(c1)COc1c3ccc(C(=O)NCCO)cc3nn1-2 | -1 | 3 | 6 | 0 | -334 | · | · | · | · | ·
Cc1cc(-c2ccccc2)nc(Nc2nc3c(C)cccc3c(=O)[nH]2)n1 | · | · | · | · | 7 | · | · | · | · | ·
NNC(=O)c1cccc(COc2ccc3c(c2)CCC3)c1 | 18 | 17 | 69* | 44 | 16 | 68* | 61* | 88* | 45 | 86*
CC(=Nc1ccc(Br)cc1)c1sc2ccccc2c1O | 16 | 73* | 80* | 61* | -52 | -4 | 8 | 5 | 13 | 6
